Calls of active or inactive are those of the source. The calls were made as follows: active = hit-call score of the fitted dose curve at least 0.9, where 1 is the maximum; inactive = score below 0.9.
Key:
[1] = APR_HepG2_NuclearSize_72hr: Apredica 72-hour HepG2 Assay for Nuclear Size (AID 2282925); conditions: high-content imaging, actives raise or lower the signal
How it was run: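 Read-out: nuclear diameter from Hoechst 33342 images (ArrayScan, 20x, six fields/well), via cell-cycle image analysis. HepG2 were dosed 0.39–200 uM for 72 hr in 0.5% DMSO. Bidirectional fit relative to DMSO.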

[2] = ATG_CRE_CIS: Attagene CIS-FACTORIAL HepG2 Assay for human cAMP Responsive Element (CRE) binding protein 3 (AID 2282926); conditions: HepG2 CRE cis-reporter, Attagene multiplexed mRNA; actives raise or lower the signal
How it was run: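 Liver-derived HepG2, transfected with a CRE-containing reporter panel, exposed 24 h; transcript levels sized and quantified by capillary electrophoresis of labelled amplicons; signal changes either way referenced to vehicle.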

[3] = biological target: CCAAT/enhancer-binding protein beta (Homo sapiens) (UniProt P17676); assay: ATG_C_EBP_CIS: Attagene CIS-FACTORIAL HepG2 Assay for human CCAAT/Enhancer Binding Protein (C/EBP) beta (AID 2282927); conditions: HepG2 Attagene cis-factorial transcription factor reporter; actives raise or lower the signal
How it was run: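 HepG2 transiently transfected with multiplexed reporter units under cis-regulatory promoters reporting endogenous C/EBPb activity. After 24 h exposure, reporter mRNA assayed by RT-PCR, fluorescent labelling, HpaI digestion and capillary electrophoresis; bidirectional fitting versus DMSO.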

[4] = ATG_CMV_CIS: Attagene CIS-FACTORIAL HepG2 Assay for human CMV (Internal Marker) (AID 2282928); conditions: HepG2 CMV promoter reporter, transcription factor profiling; actives raise or lower the signal;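 also: endpoint acts as a background internal control marker rather than a target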
How it was run: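 Readout: fluorescent reporter cDNA fragments separated by capillary electrophoresis after RT-PCR and HpaI cut. Cells: HepG2 carrying transfected cis-promoter reporter constructs, dosed 24 h. Endpoint serves as background internal-marker control, fit bidirectionally versus DMSO.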

[5] = ATG_DR4_LXR_CIS: Attagene CIS-FACTORIAL HepG2 Assay for human Liver X Receptor (LXR), DR4 submotif (AID 2282929); conditions: HepG2 Attagene DR4 cis-reporter, mRNA transcription; actives raise or lower the signal
How it was run: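 After transient transfection with multiplexed cis-promoter reporter units, HepG2 cells received test chemicals for 24 h. Reporter mRNA induction, detected by fluorescence after RT-PCR and capillary electrophoresis, was scored relative to DMSO.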

[6] = biological target: Aryl hydrocarbon receptor (Homo sapiens) (UniProt P35869); assay: ATG_Ahr_CIS: Attagene CIS-FACTORIAL HepG2 Assay for human Aryl Hydrocarbon Receptor (Ahr) (AID 2282930); conditions: HepG2 AhR cis-factorial reporter transcription; actives raise or lower the signal
How it was run: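 HepG2 cells transiently transfected with cis-element-driven multiplexed reporter units; endogenous AhR activity read as reporter mRNA 24 h after dosing, via RT-PCR, 6-FAM labelling, HpaI digestion and capillary electrophoresis. Bidirectional fit relative to DMSO.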

[7] = ATG_AP_1_CIS: Attagene CIS-FACTORIAL HepG2 Assay for human Activator Protein 1 (AP-1) (AID 2282931); conditions: HepG2 Attagene cis-factorial AP-1 reporter mRNA; actives raise or lower the signal
How it was run: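 After 24 h incubation with test chemical, RNA from transfected HepG2 cells was reverse-transcribed, amplified, fluorescently labelled and digested before capillary electrophoresis. Reporters were driven by cis-regulatory promoters; activity fitted bidirectionally versus DMSO.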

[8] = ATG_AP_2_CIS: Attagene CIS-FACTORIAL HepG2 Assay for human Activator Protein 2 (AP-2) (AID 2282932); conditions: HepG2 AP-2 cis-reporter, Attagene transcription factor profiling; actives raise or lower the signal
How it was run: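 Read-out: fluorescent reporter mRNA via RT-PCR and capillary electrophoresis, 24 h post-dose in transiently transfected HepG2. Endogenous factors drive cis-promoter reporters; gain or loss of signal fitted bidirectionally against DMSO.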

[9] = ATG_BRE_CIS: Attagene CIS-FACTORIAL HepG2 Assay for human Bone Morphogenetic Protein (BMP) Response Element (BRE) (AID 2282933); conditions: HepG2 BMP response element reporter, Attagene transcription factor profiling; actives raise or lower the signal
How it was run: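 HepG2 cells transiently transfected with CIS reporter units (endogenous TF activity, BMP response element), dosed 24 h. Reporter mRNA quantified by RT-PCR, fluorescent labelling and capillary electrophoresis; bidirectional fit vs DMSO baseline.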

[10] = biological target: Transcription factor E2F1 (Homo sapiens) (UniProt Q01094); assay: ATG_E2F_CIS: Attagene CIS-FACTORIAL HepG2 Assay for human E2F Transcription Factor 1 (AID 2282935); conditions: HepG2 Attagene cis-reporter, E2F reporter RNA transcripts; actives raise or lower the signal
How it was run: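 Transient MRTU transfection of HepG2; 24 h compound exposure; RNA → oligo(dT) RT → PCR → FAM label → HpaI cut → CE fluorescence. Gain/loss of signal fit against DMSO.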

[11] = ATG_E_Box_CIS: Attagene CIS-FACTORIAL HepG2 Assay for human Enhancer Box (E-box) (AID 2282936); conditions: HepG2 E-box cis-reporter transcription, actives raise or lower the signal
How it was run: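 Transiently transfected HepG2, endogenous TF-driven reporters, 24 h dosing. Readout: RT-PCR plus capillary electrophoresis of fluorescent reporter fragments. Gain or loss of signal fitted bidirectionally against DMSO baseline.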

[12] = ATG_M_61_CIS: Attagene CIS-FACTORIAL HepG2 Assay for M61 Transcription Factor (Internal Marker) (AID 2282937); conditions: HepG2 Attagene CIS-FACTORIAL M61 internal marker reporter; actives raise or lower the signal
How it was run: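 Using transiently transfected HepG2 liver cells, reporter transcript levels were assessed 24 h post-dosing by RT-PCR and capillary electrophoresis. Changes in either direction were fitted relative to DMSO controls.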

[13] = ATG_EGR_CIS: Attagene CIS-FACTORIAL HepG2 Assay for human Early Growth Response 1 (EGR1) (AID 2282938); conditions: HepG2 Attagene CIS-FACTORIAL EGR reporter mRNA; actives raise or lower the signal
How it was run: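 Fluorescent capillary-electrophoresis signal of reporter cDNA fragments serves as read-out. HepG2 cells bear transiently transfected cis-promoter reporter units and are exposed 24 h; gain- or loss-of-signal is fitted against DMSO.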

[14] = ATG_M_19_CIS: Attagene CIS-FACTORIAL HepG2 Assay for M19 Transcription Factor (Internal Marker) (AID 2282939); conditions: HepG2 Attagene CIS-FACTORIAL M19 internal marker reporter; actives raise or lower the signal
How it was run: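 HepG2 cells transiently transfected with cis-regulated multiplexed reporter units, dosed 24 h. Reporter mRNA quantified by RT-PCR and capillary electrophoresis; internal background marker fitted bidirectionally versus DMSO.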

[15] = ATG_ERE_CIS: Attagene CIS-FACTORIAL HepG2 Assay for Estrogen Response Element (ERE) (AID 2282940); conditions: HepG2 ERE cis-reporter, Attagene RNA transcript; actives raise or lower the signal
How it was run: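 HepG2 cells transiently transfected with multiplexed cis-element reporter units, measuring endogenous transcription factor activity; ERE reporter mRNA quantified after 24 h exposure by RT-PCR, fluorescent labelling, HpaI digestion and capillary electrophoresis. Bidirectional change versus DMSO.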

[16] = ATG_Ets_CIS: Attagene CIS-FACTORIAL HepG2 Assay for human Erythroblast Transformation Specific (ETS) (AID 2282941); conditions: HepG2 ETS cis-reporter transcription, actives raise or lower the signal
How it was run: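 RT-PCR/capillary electrophoresis fluorescence read-out of reporter mRNA; HepG2 transient multi-reporter transfection; 24 h compound exposure; gain or loss of signal fitted bidirectionally relative to DMSO.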

[17] = biological target: Hepatocyte nuclear factor 3-beta (Homo sapiens) (UniProt Q9Y261); assay: ATG_FoxA2_CIS: Attagene CIS-FACTORIAL HepG2 Assay for human Forkhead box A2 (FOXA2) (AID 2282942); conditions: HepG2 cis-reporter transcription factor activity, 24 h; actives raise or lower the signal
How it was run: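 Fluorescence signal of reporter cDNA fragments, separated by capillary electrophoresis, reflects endogenous transcription factor activity in transfected HepG2 after 24 h. Both increases and decreases fitted against DMSO.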

[18] = ATG_FoxO_CIS: Attagene CIS-FACTORIAL HepG2 Assay for human Forkhead box O (FoxO) (AID 2282943); conditions: HepG2 Attagene cis-reporter, FoxO element, mRNA; actives raise or lower the signal
How it was run: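 HepG2 cells transiently transfected with cis-element-driven reporter units report endogenous FoxO activity. After 24 h chemical exposure, reporter mRNA quantified by RT-PCR, fluorescent labeling, HpaI digestion and capillary electrophoresis; bidirectional fit versus DMSO.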

[19] = ATG_GATA_CIS: Attagene CIS-FACTORIAL HepG2 Assay for human GATA Binding Protein (AID 2282944); conditions: HepG2 GATA cis-element reporter, Attagene multiplex mRNA; actives raise or lower the signal
How it was run: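 HepG2 cells transiently transfected with multiplexed cis-element reporter units measure endogenous GATA activity; after 24 h compound exposure, reporter mRNA quantified by RT-PCR and capillary electrophoresis. Changes fitted in both directions vs DMSO.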

[20] = biological target: Retinoic acid receptor alpha (Homo sapiens) (UniProt P10276); assay: ATG_DR5_RAR_CIS: Attagene CIS-FACTORIAL HepG2 Assay for human Retinoic Acid Receptor Alpha (RARE), DR5 submotif (AID 2282934); conditions: HepG2 Attagene cis-factorial RARE DR5 reporter, mRNA; actives raise or lower the signal;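 as to AC50: reporter responds to endogenous RAR alpha beta and gamma in HepG2 not RARA alone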
How it was run: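 HepG2 cells transiently transfected with multiplexed reporter units; DR5 cis-element drives reporter through endogenous transcription factors. After 24 h dosing, reporter mRNA quantified by RT-PCR, fluorescent labeling, HpaI digestion and capillary electrophoresis; bidirectional fitting versus DMSO.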

Measured: AC50

CCAAT/enhancer-binding protein beta (Homo sapiens), sequence (P17676 whole entry, looked up): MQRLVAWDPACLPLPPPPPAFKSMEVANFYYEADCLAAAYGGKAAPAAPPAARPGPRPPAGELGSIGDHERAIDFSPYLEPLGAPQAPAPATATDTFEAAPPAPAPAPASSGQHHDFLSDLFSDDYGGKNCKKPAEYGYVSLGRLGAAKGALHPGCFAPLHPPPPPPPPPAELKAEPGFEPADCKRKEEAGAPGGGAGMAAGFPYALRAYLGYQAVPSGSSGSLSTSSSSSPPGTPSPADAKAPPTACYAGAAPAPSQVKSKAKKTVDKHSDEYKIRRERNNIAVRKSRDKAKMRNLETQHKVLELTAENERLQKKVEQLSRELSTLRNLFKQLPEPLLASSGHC
Hepatocyte nuclear factor 3-beta (Homo sapiens), sequence (Q9Y261 whole entry, looked up, the tested form may be a part): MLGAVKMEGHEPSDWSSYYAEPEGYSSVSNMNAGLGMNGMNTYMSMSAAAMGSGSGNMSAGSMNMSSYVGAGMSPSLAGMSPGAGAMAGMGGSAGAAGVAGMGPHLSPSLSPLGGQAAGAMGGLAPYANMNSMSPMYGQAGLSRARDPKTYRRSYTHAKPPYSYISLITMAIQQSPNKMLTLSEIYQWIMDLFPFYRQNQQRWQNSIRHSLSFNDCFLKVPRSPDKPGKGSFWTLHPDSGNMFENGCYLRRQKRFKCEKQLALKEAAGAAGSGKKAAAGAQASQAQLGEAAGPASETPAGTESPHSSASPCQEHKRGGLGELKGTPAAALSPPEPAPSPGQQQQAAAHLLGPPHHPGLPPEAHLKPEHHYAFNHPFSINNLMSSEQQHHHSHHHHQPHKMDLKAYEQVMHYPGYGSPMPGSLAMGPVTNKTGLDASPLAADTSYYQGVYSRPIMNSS
Retinoic acid receptor alpha (Homo sapiens), sequence (P10276 whole entry, looked up): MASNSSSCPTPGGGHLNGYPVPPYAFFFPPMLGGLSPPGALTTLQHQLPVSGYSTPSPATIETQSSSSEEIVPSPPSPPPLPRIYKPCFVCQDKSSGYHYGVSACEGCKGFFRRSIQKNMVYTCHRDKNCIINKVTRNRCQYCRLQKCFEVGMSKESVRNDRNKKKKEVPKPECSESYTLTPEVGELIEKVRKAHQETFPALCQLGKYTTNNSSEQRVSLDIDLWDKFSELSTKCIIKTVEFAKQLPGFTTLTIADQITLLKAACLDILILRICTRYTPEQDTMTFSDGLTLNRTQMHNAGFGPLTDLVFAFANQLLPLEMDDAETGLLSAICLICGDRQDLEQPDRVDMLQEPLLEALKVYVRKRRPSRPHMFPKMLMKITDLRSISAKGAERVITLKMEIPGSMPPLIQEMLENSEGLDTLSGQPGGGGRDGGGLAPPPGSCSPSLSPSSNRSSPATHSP
Transcription factor E2F1 (Homo sapiens), sequence (Q01094 whole entry, looked up): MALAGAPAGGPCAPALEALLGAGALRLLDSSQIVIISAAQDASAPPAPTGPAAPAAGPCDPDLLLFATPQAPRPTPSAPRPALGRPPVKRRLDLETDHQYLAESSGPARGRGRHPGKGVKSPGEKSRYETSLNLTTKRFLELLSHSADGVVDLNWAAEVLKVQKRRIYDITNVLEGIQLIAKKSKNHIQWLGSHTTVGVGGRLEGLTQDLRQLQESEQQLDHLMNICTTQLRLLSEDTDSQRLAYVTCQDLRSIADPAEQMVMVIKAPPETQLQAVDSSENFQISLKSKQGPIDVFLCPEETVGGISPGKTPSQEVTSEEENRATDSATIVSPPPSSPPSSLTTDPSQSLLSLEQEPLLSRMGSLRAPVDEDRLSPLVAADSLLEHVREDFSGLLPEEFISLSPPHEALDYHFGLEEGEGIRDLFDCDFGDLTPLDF
Aryl hydrocarbon receptor (Homo sapiens), sequence (P35869 whole entry, looked up): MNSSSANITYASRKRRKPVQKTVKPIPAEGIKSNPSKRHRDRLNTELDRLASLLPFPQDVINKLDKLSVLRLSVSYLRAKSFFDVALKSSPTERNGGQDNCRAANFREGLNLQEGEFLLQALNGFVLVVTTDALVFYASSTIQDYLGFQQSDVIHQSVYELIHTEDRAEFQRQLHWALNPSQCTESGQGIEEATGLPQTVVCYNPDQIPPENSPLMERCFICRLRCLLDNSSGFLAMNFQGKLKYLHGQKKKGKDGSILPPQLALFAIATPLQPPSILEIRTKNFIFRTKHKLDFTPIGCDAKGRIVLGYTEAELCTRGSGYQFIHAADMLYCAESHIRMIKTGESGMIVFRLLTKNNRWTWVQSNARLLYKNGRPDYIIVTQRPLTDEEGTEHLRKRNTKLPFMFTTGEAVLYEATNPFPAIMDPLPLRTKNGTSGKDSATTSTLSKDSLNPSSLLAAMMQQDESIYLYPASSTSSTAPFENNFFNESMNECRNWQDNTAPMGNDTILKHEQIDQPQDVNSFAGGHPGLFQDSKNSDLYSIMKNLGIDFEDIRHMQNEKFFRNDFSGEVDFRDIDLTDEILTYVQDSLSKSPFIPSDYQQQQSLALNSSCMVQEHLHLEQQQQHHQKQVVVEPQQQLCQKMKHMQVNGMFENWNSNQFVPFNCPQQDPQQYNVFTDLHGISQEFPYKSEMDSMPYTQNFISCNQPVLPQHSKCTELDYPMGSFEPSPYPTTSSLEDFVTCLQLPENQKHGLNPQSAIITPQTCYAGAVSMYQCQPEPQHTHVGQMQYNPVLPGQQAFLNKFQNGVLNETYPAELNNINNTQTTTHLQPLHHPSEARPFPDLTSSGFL

Cc1cc(Cl)ccc1OCC(=O)O
not listed: [20]
inactive: all other assays above

CS/C(C)=N/OC(=O)N(C)SN(C)C(=O)O/N=C(\C)SC
inactive: all assays above

CN(C)C(=S)SSC(=S)N(C)C
inactive: all assays above

CCCCC(CC)COC(=O)c1ccccc1C(=O)OCC(CC)CCCC (stereo not drawn)
inactive: all assays above

CCNc1nc(Cl)nc(NCC)n1
inactive: all assays above

COP(N)(=O)SC (stereo not drawn)
inactive: all assays above

CC(C)C1(C)N=C(c2nc3ccccc3cc2C(=O)O)NC1=O (stereo not drawn)
inactive: all assays above

COc1nc(C)nc(NC(=O)NS(=O)(=O)c2ccccc2Cl)n1
inactive: all assays above

CCOP(=S)(OCC)SCn1c(=O)oc2cc(Cl)ccc21
active: [2] 9.92 µM | [3] 12.9 µM | [4] 26.4 µM | [5] 80.8 µM | [9] 50 µM | [20] 12.7 µM | [16] 50 µM
inactive: all other assays above

CC1COC(Cn2cncn2)(c2ccc(Oc3ccc(Cl)cc3)cc2Cl)O1 (stereo not drawn)
active: [2] 1.6 µM | [3] 0.829 µM | [7] 4.29 µM | [9] 1.71 µM | [15] 0.245 µM
inactive: all other assays above

COC(=O)C(C)Oc1ccc(Oc2ccc(Cl)cc2Cl)cc1 (stereo not drawn)
not listed: [15]
inactive: all other assays above

CC(Oc1ccc(Cl)cc1Cl)C(=O)O (stereo not drawn)
inactive: all assays above

N#CC(CCc1ccc(Cl)cc1)(Cn1cncn1)c1ccccc1 (stereo not drawn)
active: [7] 26.7 µM
inactive: all other assays above

C#CCOS(=O)OC1CCCCC1Oc1ccc(C(C)(C)C)cc1 (stereo not drawn)
active: [2] 0.994 µM | [3] 0.658 µM | [7] 1.55 µM | [9] 1.16 µM | [13] 1.46 µM
inactive: all other assays above

CCOC(=O)C(Cl)Cc1cc(-n2nc(C)n(C(F)F)c2=O)c(F)cc1Cl (stereo not drawn)
active: [15] 50 µM
inactive: all other assays above

Fc1ccc(Oc2ccnc3cc(Cl)cc(Cl)c23)cc1
active: [4] 6.43 µM | [5] 2.72 µM | [20] 2.77 µM | [11] 5.95 µM
inactive: all other assays above

Cc1ccc(-c2c(Cl)nc(C#N)n2S(=O)(=O)N(C)C)cc1
active: [2] 7.83 µM | [3] 7.57 µM | [7] 9.12 µM | [9] 10.3 µM | [20] 11.9 µM
inactive: all other assays above

CCc1nn(C)c(C(=O)NCc2ccc(C(C)(C)C)cc2)c1Cl
active: [2] 0.378 µM | [3] 1.19 µM | [4] 0.171 µM | [7] 0.117 µM | [9] 0.578 µM | [20] 0.425 µM
inactive: all other assays above

Source: PubChem BioAssay (EPA / NIEHS)
